Measured values taken from the supplement of paper PMC10849652.
The full data set covers some 8,800 targets. This sample favours those with a hit. About 0.5% of all pairs of compound and target were hits.

Compound: NCC(=O)Nc1ccc(-n2nc(C(F)(F)F)cc2-c2ccc3c(ccc4ccccc43)c2)cc1
Assay: log2 fold change, soluble protein after heating vs DMSO (PISA); higher = thermal stabilisation; K562 lysate, 10 uM; active = over 0.2 and 3.5 SD of the protein, either way, in both replicates (recomputed)
Method in brief: (§1)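 To prepare the extract, K562 pellets were dounce-homogenised in PBS pH 7.4 with 1 mM MgCl2, giving crude material at 1 mg/mL protein. This was treated with 10 μM compound for 30 min, then heated in aliquots for 3 min over 48°C-58°C before pooling and addition of NP-40 to 0.5% at 4°C. Centrifugation at 21,000xg for 90 min left soluble protein in the supernatant, which TMTpro 16plex LC-MS/MS quantified with equalised channel sums. Results are log-two fold changes in thermal stability compared with solvent controls, from duplicates.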

UniProt Q9BYG3, sequence (Q9BYG3 whole entry, looked up): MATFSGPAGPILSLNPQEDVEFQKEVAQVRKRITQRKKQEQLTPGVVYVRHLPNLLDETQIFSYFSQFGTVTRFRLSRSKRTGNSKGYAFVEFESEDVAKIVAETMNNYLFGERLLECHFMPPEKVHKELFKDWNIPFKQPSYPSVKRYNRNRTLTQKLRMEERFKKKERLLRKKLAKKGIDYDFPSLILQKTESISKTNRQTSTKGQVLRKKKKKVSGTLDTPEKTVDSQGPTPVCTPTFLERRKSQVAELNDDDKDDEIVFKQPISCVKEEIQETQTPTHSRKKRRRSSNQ
UniProt Q9H3P2, sequence (Q9H3P2 whole entry, looked up): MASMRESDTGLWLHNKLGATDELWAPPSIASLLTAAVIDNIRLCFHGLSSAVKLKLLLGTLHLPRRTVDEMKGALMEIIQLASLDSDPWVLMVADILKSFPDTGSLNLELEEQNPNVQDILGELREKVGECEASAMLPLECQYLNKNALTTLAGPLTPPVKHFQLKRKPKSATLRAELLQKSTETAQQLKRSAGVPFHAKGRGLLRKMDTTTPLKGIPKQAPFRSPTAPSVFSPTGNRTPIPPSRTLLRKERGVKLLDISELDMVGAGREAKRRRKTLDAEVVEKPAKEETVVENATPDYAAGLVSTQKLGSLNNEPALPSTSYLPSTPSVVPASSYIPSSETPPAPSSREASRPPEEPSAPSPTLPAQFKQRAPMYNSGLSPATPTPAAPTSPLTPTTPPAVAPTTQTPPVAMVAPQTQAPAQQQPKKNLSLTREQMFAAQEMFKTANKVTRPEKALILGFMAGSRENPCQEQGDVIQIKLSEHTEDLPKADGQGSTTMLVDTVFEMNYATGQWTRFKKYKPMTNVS
UniProt Q9HD67, sequence (Q9HD67 whole entry, looked up): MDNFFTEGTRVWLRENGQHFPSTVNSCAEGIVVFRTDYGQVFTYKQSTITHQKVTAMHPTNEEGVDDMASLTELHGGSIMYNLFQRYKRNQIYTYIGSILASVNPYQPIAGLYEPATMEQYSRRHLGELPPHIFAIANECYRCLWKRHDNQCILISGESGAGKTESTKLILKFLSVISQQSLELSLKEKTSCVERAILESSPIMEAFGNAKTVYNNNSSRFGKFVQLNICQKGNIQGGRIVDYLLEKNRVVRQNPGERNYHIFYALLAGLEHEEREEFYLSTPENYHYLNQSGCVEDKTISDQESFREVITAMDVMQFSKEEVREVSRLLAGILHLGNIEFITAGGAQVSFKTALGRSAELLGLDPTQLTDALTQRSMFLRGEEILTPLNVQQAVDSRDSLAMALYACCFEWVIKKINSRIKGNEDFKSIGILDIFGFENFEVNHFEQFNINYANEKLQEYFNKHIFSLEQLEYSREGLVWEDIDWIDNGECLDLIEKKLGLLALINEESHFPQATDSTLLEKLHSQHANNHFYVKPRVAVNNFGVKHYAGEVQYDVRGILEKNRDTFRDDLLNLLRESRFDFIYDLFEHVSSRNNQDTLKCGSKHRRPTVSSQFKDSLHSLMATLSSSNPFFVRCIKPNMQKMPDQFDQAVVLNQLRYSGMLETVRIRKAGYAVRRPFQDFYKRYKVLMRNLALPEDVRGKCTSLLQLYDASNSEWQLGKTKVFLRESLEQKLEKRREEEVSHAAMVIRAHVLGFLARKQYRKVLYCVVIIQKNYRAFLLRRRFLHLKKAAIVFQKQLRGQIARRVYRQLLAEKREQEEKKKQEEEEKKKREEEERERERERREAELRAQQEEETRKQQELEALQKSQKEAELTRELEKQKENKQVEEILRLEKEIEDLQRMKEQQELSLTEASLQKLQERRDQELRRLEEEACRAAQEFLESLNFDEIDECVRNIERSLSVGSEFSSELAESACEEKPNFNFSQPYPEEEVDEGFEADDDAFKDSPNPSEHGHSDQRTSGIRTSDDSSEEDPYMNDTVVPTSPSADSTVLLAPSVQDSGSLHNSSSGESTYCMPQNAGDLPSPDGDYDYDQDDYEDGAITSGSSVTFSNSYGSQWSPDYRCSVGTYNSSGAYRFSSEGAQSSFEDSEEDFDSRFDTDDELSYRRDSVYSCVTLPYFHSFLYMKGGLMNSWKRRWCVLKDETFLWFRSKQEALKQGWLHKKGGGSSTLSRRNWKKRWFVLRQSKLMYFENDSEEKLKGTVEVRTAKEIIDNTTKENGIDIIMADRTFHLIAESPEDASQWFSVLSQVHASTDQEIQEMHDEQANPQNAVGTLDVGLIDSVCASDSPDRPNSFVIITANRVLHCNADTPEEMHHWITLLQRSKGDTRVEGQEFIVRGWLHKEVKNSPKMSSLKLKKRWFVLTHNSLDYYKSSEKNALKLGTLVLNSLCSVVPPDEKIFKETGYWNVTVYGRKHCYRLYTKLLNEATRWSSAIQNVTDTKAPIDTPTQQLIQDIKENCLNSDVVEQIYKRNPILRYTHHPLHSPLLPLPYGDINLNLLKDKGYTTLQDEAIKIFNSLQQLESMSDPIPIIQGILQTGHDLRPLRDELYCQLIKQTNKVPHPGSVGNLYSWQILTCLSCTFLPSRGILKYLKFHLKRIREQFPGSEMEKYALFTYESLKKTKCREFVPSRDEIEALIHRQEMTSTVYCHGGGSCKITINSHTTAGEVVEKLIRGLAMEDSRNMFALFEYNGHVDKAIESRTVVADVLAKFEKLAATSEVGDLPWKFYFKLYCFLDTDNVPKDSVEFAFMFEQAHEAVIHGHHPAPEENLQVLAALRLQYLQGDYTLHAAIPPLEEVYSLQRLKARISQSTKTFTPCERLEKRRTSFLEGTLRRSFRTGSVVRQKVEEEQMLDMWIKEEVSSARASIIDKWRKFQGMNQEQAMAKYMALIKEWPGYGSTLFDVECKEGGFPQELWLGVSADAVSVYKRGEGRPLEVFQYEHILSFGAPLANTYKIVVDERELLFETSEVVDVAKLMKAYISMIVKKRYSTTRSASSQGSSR
UniProt Q9Y5A7, sequence (Q9Y5A7 whole entry, looked up): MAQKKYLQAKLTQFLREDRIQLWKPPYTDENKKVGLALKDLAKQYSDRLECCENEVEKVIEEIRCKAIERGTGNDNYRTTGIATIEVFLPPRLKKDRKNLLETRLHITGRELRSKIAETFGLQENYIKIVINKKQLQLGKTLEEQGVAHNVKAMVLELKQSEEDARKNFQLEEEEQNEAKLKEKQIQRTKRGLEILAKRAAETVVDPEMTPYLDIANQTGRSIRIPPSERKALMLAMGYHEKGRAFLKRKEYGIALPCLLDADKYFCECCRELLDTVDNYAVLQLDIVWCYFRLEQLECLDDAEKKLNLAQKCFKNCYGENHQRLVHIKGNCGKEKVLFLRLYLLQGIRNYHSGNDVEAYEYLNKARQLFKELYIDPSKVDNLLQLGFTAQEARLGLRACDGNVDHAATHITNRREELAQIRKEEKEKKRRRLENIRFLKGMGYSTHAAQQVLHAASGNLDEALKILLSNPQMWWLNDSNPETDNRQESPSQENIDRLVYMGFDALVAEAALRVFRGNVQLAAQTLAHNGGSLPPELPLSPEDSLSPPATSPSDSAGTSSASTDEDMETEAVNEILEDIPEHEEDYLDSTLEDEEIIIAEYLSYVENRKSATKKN
UniProt O43913, sequence (O43913 whole entry, looked up): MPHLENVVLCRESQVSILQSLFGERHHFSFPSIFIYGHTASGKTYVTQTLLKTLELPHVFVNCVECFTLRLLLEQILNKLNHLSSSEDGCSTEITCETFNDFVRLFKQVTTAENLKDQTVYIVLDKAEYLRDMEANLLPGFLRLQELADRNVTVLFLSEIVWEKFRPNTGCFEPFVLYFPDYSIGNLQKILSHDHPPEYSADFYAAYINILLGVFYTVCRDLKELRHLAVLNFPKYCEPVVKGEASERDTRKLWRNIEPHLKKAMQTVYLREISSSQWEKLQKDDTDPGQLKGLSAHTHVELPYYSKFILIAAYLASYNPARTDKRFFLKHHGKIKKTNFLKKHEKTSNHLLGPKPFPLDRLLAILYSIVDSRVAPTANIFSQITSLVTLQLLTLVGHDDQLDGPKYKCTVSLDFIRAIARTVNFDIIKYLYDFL
UniProt Q9UBD5, sequence (Q9UBD5 whole entry, looked up): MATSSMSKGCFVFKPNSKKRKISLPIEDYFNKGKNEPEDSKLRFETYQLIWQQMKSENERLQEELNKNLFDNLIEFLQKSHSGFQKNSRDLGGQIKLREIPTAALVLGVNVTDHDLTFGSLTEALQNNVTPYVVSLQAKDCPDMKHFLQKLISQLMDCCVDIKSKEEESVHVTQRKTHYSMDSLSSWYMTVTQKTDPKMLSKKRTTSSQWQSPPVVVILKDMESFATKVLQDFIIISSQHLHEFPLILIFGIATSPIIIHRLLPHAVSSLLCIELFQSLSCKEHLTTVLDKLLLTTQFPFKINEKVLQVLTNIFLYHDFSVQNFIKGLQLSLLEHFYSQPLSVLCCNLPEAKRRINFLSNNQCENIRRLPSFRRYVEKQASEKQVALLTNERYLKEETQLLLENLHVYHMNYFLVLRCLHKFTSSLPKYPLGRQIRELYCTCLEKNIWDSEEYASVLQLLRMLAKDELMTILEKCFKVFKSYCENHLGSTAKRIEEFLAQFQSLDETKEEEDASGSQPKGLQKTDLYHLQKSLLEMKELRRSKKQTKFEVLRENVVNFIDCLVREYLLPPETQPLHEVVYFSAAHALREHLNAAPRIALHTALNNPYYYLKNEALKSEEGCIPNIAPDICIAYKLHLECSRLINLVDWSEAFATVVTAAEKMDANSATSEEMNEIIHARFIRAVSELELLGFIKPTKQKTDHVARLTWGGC
UniProt Q96NT1, sequence (Q96NT1 whole entry, looked up): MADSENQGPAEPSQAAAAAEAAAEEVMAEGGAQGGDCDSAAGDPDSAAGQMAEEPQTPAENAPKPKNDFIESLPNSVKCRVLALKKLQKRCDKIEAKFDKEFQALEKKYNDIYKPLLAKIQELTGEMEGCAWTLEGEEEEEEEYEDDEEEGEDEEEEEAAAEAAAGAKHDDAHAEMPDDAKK
UniProt Q9NZJ9, sequence (Q9NZJ9 whole entry, looked up): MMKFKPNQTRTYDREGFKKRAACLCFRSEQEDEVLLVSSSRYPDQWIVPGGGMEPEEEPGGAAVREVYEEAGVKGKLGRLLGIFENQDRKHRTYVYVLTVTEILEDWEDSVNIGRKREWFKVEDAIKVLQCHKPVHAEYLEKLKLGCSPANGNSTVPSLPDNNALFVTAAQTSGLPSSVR

| Target | log2 fold change |
| --- | --- |
| NIFK (UniProt Q9BYG3) | 0.063 (inactive) |
| ORC5 (UniProt O43913) | 0.023 (inactive) |
| NUP98 (UniProt P52948) | 0.021 (inactive) |
| NELFA (UniProt Q9H3P2) | -0.057 (inactive) |
| MTOR (UniProt P42345) | -0.035 (inactive) |
| MYO9A isoform 4 (UniProt B2RTY4) | -0.051 (inactive) |
| MYO10 (UniProt Q9HD67) | 0.401 (inactive) |
| NUDT5 (UniProt Q9UKK9) | -0.018 (inactive) |
| ORC3 isoform 2 (UniProt Q9UBD5) | -0.012 (inactive) |
| NUB1 (UniProt Q9Y5A7) | -0.004 (inactive) |
| NAP1L5 (UniProt Q96NT1) | 0.023 (inactive) |

Compound: O=C(CCCCCCC(=O)Nc1ccccc1)NO [vorinostat]
Assay: as above
Method in brief: as §1

| Target | log2 fold change |
| --- | --- |
| MSI2 (UniProt Q96DH6) | -0.046 (inactive) |
| NUMBL (UniProt Q9Y6R0) | -0.237 (inactive) |
| NF1 (UniProt P21359) | -0.634 (active) |
| NIT2 (UniProt Q9NQR4) | 0.346 (active) |
| NAA38 isoform 2 (UniProt Q9BRA0) | -0.088 (inactive) |
| NQO1 (UniProt P15559) | -0.132 (inactive) |
| NNMT (UniProt P40261) | -0.104 (inactive) |
| NCAPG2 (UniProt Q86XI2) | -0.598 (active) |
| NARS2 (UniProt Q96I59) | -0.344 (active) |
| NCAPD2 (UniProt Q15021) | -0.332 (active) |
| MYO1C (UniProt O00159) | -0.171 (inactive) |
| NIPSNAP3A (UniProt Q9UFN0) | 0.136 (inactive) |
| OTUD7B (UniProt Q6GQQ9) | 0.331 (active) |
| MT-ND1 (UniProt P03886) | 0.072 (inactive) |
| NR2C2 isoform 2 (UniProt P49116) | -0.233 (inactive) |
| NUDT4 isoform 2 (UniProt Q9NZJ9) | -0.336 (active) |
| NT5DC2 isoform 2 (UniProt Q9H857) | -0.272 (active) |

| Target | log2 fold change |
| --- | --- |
| NCAPH (UniProt Q15003) | -0.33 (active) |
| MSH2 (UniProt P43246) | -0.287 (active) |
| NBN (UniProt O60934) | -0.21 (active) |
| NPTN (UniProt Q9Y639) | 0.078 (inactive) |
| MTA3 (UniProt Q9BTC8) | -0.278 (active) |
| MRPS18A isoform 2 (UniProt Q9NVS2) | 0.021 (inactive) |
| NIFK (UniProt Q9BYG3) | 0.063 (inactive) |
| ORC5 (UniProt O43913) | -0.377 (active) |
| NUP98 (UniProt P52948) | -0.231 (active) |
| NELFA (UniProt Q9H3P2) | -0.309 (active) |
| MTOR (UniProt P42345) | -0.305 (active) |
| MYO9A isoform 4 (UniProt B2RTY4) | 0.084 (inactive) |
| MYO10 (UniProt Q9HD67) | -0.038 (inactive) |
| NUDT5 (UniProt Q9UKK9) | 0.1 (inactive) |
| ORC3 isoform 2 (UniProt Q9UBD5) | -0.409 (active) |
| NUB1 (UniProt Q9Y5A7) | -0.333 (active) |
| NAP1L5 (UniProt Q96NT1) | 0.059 (inactive) |

Compound: O=C(O)c1ccc2c(c1)nc(Nc1cccc(Cl)c1)c1ccncc12 [silmitasertib]
Assay: as above
Method in brief: as §1

| Target | log2 fold change |
| --- | --- |
| MSI2 (UniProt Q96DH6) | -0.021 (inactive) |
| NUMBL (UniProt Q9Y6R0) | 0.201 (inactive) |
| NF1 (UniProt P21359) | 0.037 (inactive) |
| NIT2 (UniProt Q9NQR4) | -0.001 (inactive) |
| NAA38 isoform 2 (UniProt Q9BRA0) | 0.009 (inactive) |
| NQO1 (UniProt P15559) | 0.038 (inactive) |
| NNMT (UniProt P40261) | 0.014 (inactive) |
| NCAPG2 (UniProt Q86XI2) | 0.015 (inactive) |
| NARS2 (UniProt Q96I59) | 0.05 (inactive) |
| NCAPD2 (UniProt Q15021) | 0.01 (inactive) |
| MYO1C (UniProt O00159) | 0.015 (inactive) |
| NIPSNAP3A (UniProt Q9UFN0) | -0.061 (inactive) |
| OTUD7B (UniProt Q6GQQ9) | -0.038 (inactive) |
| MT-ND1 (UniProt P03886) | 0.033 (inactive) |
| NR2C2 isoform 2 (UniProt P49116) | 0.041 (inactive) |
| NUDT4 isoform 2 (UniProt Q9NZJ9) | -0.034 (inactive) |
| NT5DC2 isoform 2 (UniProt Q9H857) | -0.019 (inactive) |

| Target | log2 fold change |
| --- | --- |
| NCAPH (UniProt Q15003) | 0.009 (inactive) |
| MSH2 (UniProt P43246) | 0.027 (inactive) |
| NBN (UniProt O60934) | 0.023 (inactive) |
| NPTN (UniProt Q9Y639) | -0.031 (inactive) |
| MTA3 (UniProt Q9BTC8) | -0.017 (inactive) |
| MRPS18A isoform 2 (UniProt Q9NVS2) | 0.048 (inactive) |
| NIFK (UniProt Q9BYG3) | -0.001 (inactive) |
| ORC5 (UniProt O43913) | 0.072 (inactive) |
| NUP98 (UniProt P52948) | 0.001 (inactive) |
| NELFA (UniProt Q9H3P2) | -0.004 (inactive) |
| MTOR (UniProt P42345) | 0.146 (inactive) |
| MYO9A isoform 4 (UniProt B2RTY4) | -0.019 (inactive) |
| MYO10 (UniProt Q9HD67) | 0 (inactive) |
| NUDT5 (UniProt Q9UKK9) | -0.021 (inactive) |
| ORC3 isoform 2 (UniProt Q9UBD5) | 0.023 (inactive) |
| NUB1 (UniProt Q9Y5A7) | -0.027 (inactive) |
| NAP1L5 (UniProt Q96NT1) | 0.033 (inactive) |
